Data from PubChem BioAssay.
Potency and affinity values are given separately. Results filed as inconclusive are left out. Calls of active or inactive are those of the source. Unless noted, the rule behind the calls is not given here.

Key:
[1] = cytotoxicity in PAX8-dependent RMG-1 cells, dose response, cell-based, cherry-pick (AID 687029;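 active = signal drop whose fitted half-maximal concentration is at most twice the top valid dose, in every test run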;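 note: cells exposed to compound for 96 hours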)
[2] = cytotoxicity in IOSE-T80 ovarian epithelial cells, dose response, selectivity assay for PAX8 inhibitor project, cell-based, cherry-pick (AID 687032;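 active = fitted half-maximal concentration for viability loss no higher than twice the top valid dose, in every repeat run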;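 note: cells exposed to compound for 96 h before reading; 0% = neutral control wells and -100% = 2 µM mitoxantrone kill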)
[3] = inhibitors of CMV-promoter luciferase reporter, dose response, counter-screen for Pax8 inhibitor project, cell-based, HEK293, luminescence, dry powder (AID 743020;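 active = signal-lowering compounds whose fitted half-maximal concentration is at or below twice the top tested dose in every run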;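 note: HEK293 cells stably expressing the CMV luciferase reporter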)
[4] = non-specific cell cytotoxicity, dose response, cytotoxicity control for PAX8 inhibitor project, plate reader, dry powder samples (AID 743021)
[5] = IGROV1 ovarian cancer cell cytotoxicity, dose response, PAX8 inhibitor project, plate reader, dry powder samples (AID 743043);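 note: more negative means fewer viable cells or more cytotoxicity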
[6] = NIH:OVCAR-3 ovarian cancer cell cytotoxicity, dose response, PAX8 inhibitor project, plate reader, dry powder samples (AID 743044); details: max activity: at 35 µM, hits give low values unless noted
[7] = IOSE-T80 ovarian epithelial cell cytotoxicity, dose response, cytotoxicity control for PAX8 inhibitor project, plate reader, dry powder samples (AID 743045);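 note: 0% = neutral control median and -100% = positive control median; more negative values mean more cell killing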
[8] = A2780 ovarian cancer cell cytotoxicity, dose response, cytotoxicity control, plate reader, dry powder samples (AID 743046);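 note: 0% = neutral control wells and -100% = cytotoxic reference compound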
[9] = cytotoxicity in OVCAR8 ovarian cancer cells, dose response, PAX8 project, cell-based, plate reader, dry powder samples (AID 743197)

Measured: max activity

C[C@@H]1CN([C@H](C)CO)C(=O)c2cc(NS(=O)(=O)c3cccs3)ccc2O[C@@H](C)CCCCO[C@H]1CN(C)Cc1ccc(C(F)(F)F)cc1
inactive: [1] | [2] | [3] | [4] | [5] | [6] -10.6% [at 16 µM, hits give low values] | [7] | [8]

N#Cc1cccc(-c2ccc3c(c2)[C@@H]2[C@@H](CCN2C(=O)C2CCCCC2)[C@@H](CO)N3)c1
inactive: [1] | [2] | [3] | [4] | [5] | [6] 11.5% [at 16 µM, hits give low values] | [7] | [8]

O=C(Nc1cccc(F)c1)N1CCCCN2[C@@H](CO)[C@@H](c3ccc(-c4ccncc4)cc3)[C@@H]2C1
inactive: [1] | [2] | [3] | [4] | [5] | [6] 12.6% [at 1 µM, hits give low values] | [7] | [8]

COc1ccc(CN2[C@H](CO)[C@H]3c4ccccc4NC[C@H]32)cc1
inactive: [1] | [2] | [3] | [4] | [5] | [6] 26.6% [at 0.5 µM, hits give low values] | [7] | [8]

C[C@@H]1CN([C@@H](C)CO)C(=O)c2cc(NS(=O)(=O)c3ccc(F)cc3)ccc2O[C@@H]1CN(C)Cc1ccc(C(F)(F)F)cc1
inactive: [1] | [2] | [3] | [4] | [5] | [6] -27.7% | [7] | [8]

COCCNC(=O)C[C@@H]1C[C@H]2c3cc(NC(=O)Nc4ccc(C(F)(F)F)cc4)ccc3O[C@H]2[C@H](CO)O1
inactive: [1] | [2] | [3] | [4] | [5] | [6] -18.8% | [7] | [8]

C[C@@H]1CCCCO[C@@H](CN(C)Cc2ccc(Cl)c(Cl)c2)[C@H](C)CN([C@@H](C)CO)C(=O)c2cc(NS(=O)(=O)c3ccc(Cl)cc3)ccc2O1
inactive: [1] | [2] | [3] | [4] | [5] | [6] 10.4% [at 0.5 µM, hits give low values] | [7] | [8]

C[C@@H]1CCCCO[C@H](CN(C)Cc2ccc(C(F)(F)F)cc2)[C@H](C)CN([C@@H](C)CO)C(=O)c2cc(NC(=O)Nc3ccc(F)cc3)ccc2O1
inactive: [1] | [2] | [3] | [4] | [5] | [6] -17.3% | [7] | [8] | [9]

C[C@H](CO)N1C[C@H](C)[C@@H](CN(C)Cc2ccc(Cl)c(Cl)c2)OCCCC[C@H](C)Oc2ccc(NC(=O)Nc3ccc(C(F)(F)F)cc3)cc2C1=O
inactive: [1] | [2] | [3] | [4] | [5] | [6] 35.5% [at 2.1 µM, hits give low values] | [7] | [8] | [9]

Cc1ccc(S(=O)(=O)Nc2cccc3c2O[C@@H](CN(C)C(=O)Nc2ccc(C(F)(F)F)cc2)[C@@H](C)CN([C@H](C)CO)C3=O)cc1
inactive: [1] | [2] | [3] | [4] | [5] | [6] 25% [at 2.1 µM, hits give low values] | [7] | [8] | [9]

C[C@@H]1CN([C@@H](C)CO)C(=O)Cc2cc(NC(=O)Nc3ccc(F)cc3)ccc2O[C@H]1CN(C)Cc1ccc(Cl)c(Cl)c1
inactive: [1] | [2] | [3] | [4] | [5] | [6] 11.5% [at 4.2 µM, hits give low values] | [7] | [8] | [9]

Cc1ccc(S(=O)(=O)Nc2ccc3c(c2)C(=O)N([C@@H](C)CO)C[C@@H](C)[C@@H](CN(C)Cc2ccc(C(F)(F)F)cc2)OCCCC[C@H](C)O3)cc1
inactive: [1] | [2] | [3] | [4] | [5] | [6] -14.9% [at 2.1 µM, hits give low values] | [7] | [8] | [9]

C[C@H]1CN([C@@H](C)CO)C(=O)CCCn2nncc2CO[C@@H]1CN(C)C(=O)Nc1ccc(-c2cccs2)cc1
inactive: [1] | [2] | [3] | [4] | [5] | [6] -29.9% | [7] | [8] | [9]

Cc1ccc(S(=O)(=O)N(C)C[C@@H]2Oc3cc(C#Cc4ccncc4)ccc3S(=O)(=O)N([C@@H](C)CO)C[C@H]2C)cc1
inactive: [1] | [2] | [3] | [4] | [5] | [6] -28.9% [at 16 µM, hits give low values] | [7] | [8] | [9]

C[C@@H]1CN([C@@H](C)CO)C(=O)c2c(c3ccccc3n2C)-c2ccccc2CO[C@H]1CN(C)S(=O)(=O)c1cccc(F)c1
inactive: [1] | [2] | [3] | [4] | [5] | [6] -19.9% [at 16 µM, hits give low values] | [7] | [8]

C[C@@H]1CCCCO[C@@H](CN(C)Cc2ccncc2)[C@H](C)CN([C@H](C)CO)C(=O)c2cc(NC(=O)Nc3ccc(C(F)(F)F)cc3)ccc2O1
inactive: [1] | [2] | [3] | [4] | [5] | [6] 17.2% [at 4.2 µM, hits give low values] | [7] | [8]

C[C@@H]1CN([C@@H](C)CO)C(=O)Cc2cc(NC(=O)Nc3ccc(C(F)(F)F)cc3)ccc2O[C@H]1CN(C)C(=O)Nc1ccc(C(F)(F)F)cc1
inactive: [1] | [2] | [3] | [4] | [5] | [6] -32.2% | [7] | [8]

CNC[C@@H]1Oc2cc(C#CC3CCCCC3)ccc2S(=O)(=O)N([C@@H](C)CO)C[C@@H]1C
inactive: [1] | [2] | [3] | [4] | [5] | [6] 17.9% [at 0.26 µM, hits give low values] | [7] | [8] | [9]

C[C@@H]1CCCCO[C@@H](CN(C)Cc2ccc(C(F)(F)F)cc2)[C@H](C)CN([C@@H](C)CO)C(=O)c2cc(NS(=O)(=O)c3ccccc3)ccc2O1
inactive: [1] | [2] | [3] | [4] | [5] | [6] 11.3% [at 2.1 µM, hits give low values] | [7] | [8] | [9]
